# Tests used:
# Test in all cases: DAPPL (digital affinity profiling via proximity ligation, sequencing); 10 mM Tris-HCl pH 7.5, 50 mM NaCl, 1 mM DTT, 4% glycerol, room temperature, 30 min; GST-TFs on glutathione beads, 16-mer random dsDNA library, 0.1% formaldehyde crosslink after washing; high values mean tight binding
# FLI1 = target: T1, FLI1 (Homo sapiens, UniProt Q01543 1-452); settings: protein: recombinant; tags: N-terminal GST; dsDNA, one strand shown
# T1 sequence: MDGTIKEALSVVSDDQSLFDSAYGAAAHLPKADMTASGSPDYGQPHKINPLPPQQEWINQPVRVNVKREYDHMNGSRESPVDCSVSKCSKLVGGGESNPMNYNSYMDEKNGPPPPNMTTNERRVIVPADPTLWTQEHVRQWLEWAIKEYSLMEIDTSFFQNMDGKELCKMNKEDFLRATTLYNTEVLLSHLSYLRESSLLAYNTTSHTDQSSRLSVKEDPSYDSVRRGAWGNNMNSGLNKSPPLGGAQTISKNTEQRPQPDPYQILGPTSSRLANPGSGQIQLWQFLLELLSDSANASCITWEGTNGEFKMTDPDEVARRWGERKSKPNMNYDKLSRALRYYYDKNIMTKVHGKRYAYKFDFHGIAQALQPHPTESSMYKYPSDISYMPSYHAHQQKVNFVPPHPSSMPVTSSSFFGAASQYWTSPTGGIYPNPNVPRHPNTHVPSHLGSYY
# In short: (§1)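 Each value of binding signal is a hexamer's read frequency for a factor divided by the same hexamer's frequency in the tag-only sample. Barcoded, bead-captured GST fusions of human transcription factors made in yeast were pooled with that sample and incubated with 200 nmole of a random double-stranded 16-mer DNA library in Tris/NaCl/DTT/glycerol buffer at room temperature for 30 min. Washing, 0.1% formaldehyde crosslinking, proximity ligation, PCR and Illumina NextSeq500 sequencing followed.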
# ELK1 = target: T2, ELK1 (Homo sapiens, UniProt P19419 1-428); settings: protein: recombinant; tags: N-terminal GST; dsDNA, one strand shown
# T2 sequence: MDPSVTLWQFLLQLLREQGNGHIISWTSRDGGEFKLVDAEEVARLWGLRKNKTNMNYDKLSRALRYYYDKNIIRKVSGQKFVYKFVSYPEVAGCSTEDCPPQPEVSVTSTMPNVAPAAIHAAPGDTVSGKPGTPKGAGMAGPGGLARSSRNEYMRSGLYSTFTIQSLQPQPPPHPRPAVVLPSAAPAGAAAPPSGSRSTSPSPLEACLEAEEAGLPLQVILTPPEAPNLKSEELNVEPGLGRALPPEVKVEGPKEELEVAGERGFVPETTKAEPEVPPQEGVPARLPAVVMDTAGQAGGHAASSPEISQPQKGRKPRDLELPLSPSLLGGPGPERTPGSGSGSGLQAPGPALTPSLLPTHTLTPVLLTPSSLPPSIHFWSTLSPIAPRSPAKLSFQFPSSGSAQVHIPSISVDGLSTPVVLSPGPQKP
# In short: as §1
# GABPA = target: T3, GABPA (Homo sapiens, UniProt Q06546 1-454); settings: protein: recombinant; tags: N-terminal GST; dsDNA, one strand shown
# T3 sequence: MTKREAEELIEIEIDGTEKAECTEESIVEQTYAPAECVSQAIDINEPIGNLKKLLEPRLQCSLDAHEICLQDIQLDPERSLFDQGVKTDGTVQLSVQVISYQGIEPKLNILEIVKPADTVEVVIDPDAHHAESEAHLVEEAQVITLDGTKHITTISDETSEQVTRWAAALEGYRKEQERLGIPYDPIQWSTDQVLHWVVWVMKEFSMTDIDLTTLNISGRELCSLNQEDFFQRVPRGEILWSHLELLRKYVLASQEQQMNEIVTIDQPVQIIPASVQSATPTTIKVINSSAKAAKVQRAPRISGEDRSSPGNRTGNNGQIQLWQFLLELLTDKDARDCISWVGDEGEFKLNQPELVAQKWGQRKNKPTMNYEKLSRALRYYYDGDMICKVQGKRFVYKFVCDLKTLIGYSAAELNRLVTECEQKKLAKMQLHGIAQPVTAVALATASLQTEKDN
# In short: as §1
# ERG = target: T4, ERG (Homo sapiens, UniProt P11308 1-479); settings: protein: recombinant; tags: N-terminal GST; dsDNA, one strand shown
# T4 sequence: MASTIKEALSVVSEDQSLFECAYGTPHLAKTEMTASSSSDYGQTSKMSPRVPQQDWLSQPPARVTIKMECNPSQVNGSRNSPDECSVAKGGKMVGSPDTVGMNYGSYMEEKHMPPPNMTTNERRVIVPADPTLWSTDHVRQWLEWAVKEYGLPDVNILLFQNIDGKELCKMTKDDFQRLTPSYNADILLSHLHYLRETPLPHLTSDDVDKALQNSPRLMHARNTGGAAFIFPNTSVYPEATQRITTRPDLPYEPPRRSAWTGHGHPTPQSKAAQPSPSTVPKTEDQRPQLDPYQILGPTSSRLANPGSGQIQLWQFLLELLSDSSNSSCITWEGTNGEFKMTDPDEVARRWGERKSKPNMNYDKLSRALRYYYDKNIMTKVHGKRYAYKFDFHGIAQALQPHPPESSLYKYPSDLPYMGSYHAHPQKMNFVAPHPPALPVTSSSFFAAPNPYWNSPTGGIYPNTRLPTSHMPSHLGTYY
# In short: as §1
# ELF1 = ELF1 (Homo sapiens, UniProt P32519 1-619); settings: protein: recombinant; tags: N-terminal GST; dsDNA, one strand shown
# In short: as §1
# EHF = target: T5, EHF (Homo sapiens, UniProt Q9NZC4 1-300); settings: protein: recombinant; tags: N-terminal GST; dsDNA, one strand shown
# T5 sequence: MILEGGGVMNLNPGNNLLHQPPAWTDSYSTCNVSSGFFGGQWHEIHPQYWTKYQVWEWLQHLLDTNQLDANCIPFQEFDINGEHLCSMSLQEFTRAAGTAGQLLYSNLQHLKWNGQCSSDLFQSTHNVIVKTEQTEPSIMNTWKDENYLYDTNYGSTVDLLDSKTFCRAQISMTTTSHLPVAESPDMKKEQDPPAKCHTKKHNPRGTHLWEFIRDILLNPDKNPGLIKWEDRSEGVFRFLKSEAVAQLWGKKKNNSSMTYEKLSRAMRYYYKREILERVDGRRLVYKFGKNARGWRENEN
# In short: as §1
# SPI1 = SPI1 (Homo sapiens, UniProt P17947 1-270); settings: protein: recombinant; tags: N-terminal GST; dsDNA, one strand shown
# In short: as §1
# SPIB = SPIB (Homo sapiens, UniProt Q01892 1-262); settings: protein: recombinant; tags: N-terminal GST; dsDNA, one strand shown
# In short: as §1
# ELK3 = target: T6, ELK3 (Homo sapiens, UniProt P41970 1-407); settings: protein: recombinant; tags: N-terminal GST; dsDNA, one strand shown
# T6 sequence: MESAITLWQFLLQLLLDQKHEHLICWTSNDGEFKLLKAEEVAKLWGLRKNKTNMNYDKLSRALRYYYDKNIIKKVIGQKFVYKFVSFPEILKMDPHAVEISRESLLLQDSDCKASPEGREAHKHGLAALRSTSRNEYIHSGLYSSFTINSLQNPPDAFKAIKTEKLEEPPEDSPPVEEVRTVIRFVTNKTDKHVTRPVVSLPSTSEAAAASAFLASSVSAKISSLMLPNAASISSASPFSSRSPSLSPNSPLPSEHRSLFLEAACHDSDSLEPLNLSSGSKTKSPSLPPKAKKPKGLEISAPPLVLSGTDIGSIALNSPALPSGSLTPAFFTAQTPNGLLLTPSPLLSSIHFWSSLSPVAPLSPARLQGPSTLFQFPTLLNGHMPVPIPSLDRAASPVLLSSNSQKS
# In short: as §1
# FEV = target: T7, FEV (Homo sapiens, UniProt Q99581 1-238); settings: protein: recombinant; tags: N-terminal GST; dsDNA, one strand shown
# T7 sequence: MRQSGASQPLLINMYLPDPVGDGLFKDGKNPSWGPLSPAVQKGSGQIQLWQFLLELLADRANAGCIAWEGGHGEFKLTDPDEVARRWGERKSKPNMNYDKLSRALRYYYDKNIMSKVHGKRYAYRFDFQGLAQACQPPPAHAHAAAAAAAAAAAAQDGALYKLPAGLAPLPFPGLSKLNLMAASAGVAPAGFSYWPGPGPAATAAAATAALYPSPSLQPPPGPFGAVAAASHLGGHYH
# In short: as §1
# ETV5 = ETV5 (Homo sapiens, UniProt P41161 1-510); settings: protein: recombinant; tags: N-terminal GST; dsDNA, one strand shown
# In short: as §1
# HSF1 = HSF1 (Homo sapiens, UniProt Q00613 1-529); settings: protein: recombinant; tags: N-terminal GST; chain copies: 3; dsDNA, one strand shown
# In short: as §1
# SPIC = target: T8, SPIC (Homo sapiens, UniProt Q8N5J4 1-248); settings: protein: recombinant; tags: N-terminal GST; dsDNA, one strand shown
# T8 sequence: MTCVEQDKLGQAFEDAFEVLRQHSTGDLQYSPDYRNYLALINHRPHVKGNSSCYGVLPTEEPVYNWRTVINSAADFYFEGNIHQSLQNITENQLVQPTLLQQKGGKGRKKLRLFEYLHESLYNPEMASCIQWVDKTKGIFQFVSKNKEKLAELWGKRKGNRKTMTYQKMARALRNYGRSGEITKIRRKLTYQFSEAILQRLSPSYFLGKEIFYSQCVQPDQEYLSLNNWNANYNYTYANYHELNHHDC
# In short: as §1
# ELF4 = ELF4 (Homo sapiens, UniProt Q99607 1-663); settings: protein: recombinant; tags: N-terminal GST; dsDNA, one strand shown
# In short: as §1
# ELK4 = target: T9, ELK4 (Homo sapiens, UniProt P28324-2 1-405); settings: protein: recombinant; tags: N-terminal GST; dsDNA, one strand shown
# T9 sequence: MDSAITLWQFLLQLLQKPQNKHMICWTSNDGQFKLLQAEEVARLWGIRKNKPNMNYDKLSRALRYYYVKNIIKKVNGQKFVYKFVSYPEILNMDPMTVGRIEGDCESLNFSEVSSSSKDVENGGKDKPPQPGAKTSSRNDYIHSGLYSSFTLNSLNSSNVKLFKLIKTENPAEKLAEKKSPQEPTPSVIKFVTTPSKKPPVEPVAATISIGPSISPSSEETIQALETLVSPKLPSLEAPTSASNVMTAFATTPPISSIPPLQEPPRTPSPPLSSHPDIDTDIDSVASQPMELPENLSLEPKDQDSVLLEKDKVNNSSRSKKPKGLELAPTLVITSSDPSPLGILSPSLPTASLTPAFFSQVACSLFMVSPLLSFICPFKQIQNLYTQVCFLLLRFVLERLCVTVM
# In short: as §1
# ETV2 = target: T10, ETV2 (Homo sapiens, UniProt O00321 1-342); settings: protein: recombinant; tags: N-terminal GST; dsDNA, one strand shown
# T10 sequence: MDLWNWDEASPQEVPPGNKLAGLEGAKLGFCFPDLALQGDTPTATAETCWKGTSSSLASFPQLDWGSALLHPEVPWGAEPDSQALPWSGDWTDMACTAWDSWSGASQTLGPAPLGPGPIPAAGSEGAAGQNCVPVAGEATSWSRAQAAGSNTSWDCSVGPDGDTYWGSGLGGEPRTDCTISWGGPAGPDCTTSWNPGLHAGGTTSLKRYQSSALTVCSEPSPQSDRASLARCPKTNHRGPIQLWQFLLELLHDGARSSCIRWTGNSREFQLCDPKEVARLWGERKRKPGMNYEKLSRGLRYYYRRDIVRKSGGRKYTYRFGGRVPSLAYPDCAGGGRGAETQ
# In short: as §1
# ELF3 = target: T11, ELF3 (Homo sapiens, UniProt P78545 1-371); settings: protein: recombinant; tags: N-terminal GST; dsDNA, one strand shown
# T11 sequence: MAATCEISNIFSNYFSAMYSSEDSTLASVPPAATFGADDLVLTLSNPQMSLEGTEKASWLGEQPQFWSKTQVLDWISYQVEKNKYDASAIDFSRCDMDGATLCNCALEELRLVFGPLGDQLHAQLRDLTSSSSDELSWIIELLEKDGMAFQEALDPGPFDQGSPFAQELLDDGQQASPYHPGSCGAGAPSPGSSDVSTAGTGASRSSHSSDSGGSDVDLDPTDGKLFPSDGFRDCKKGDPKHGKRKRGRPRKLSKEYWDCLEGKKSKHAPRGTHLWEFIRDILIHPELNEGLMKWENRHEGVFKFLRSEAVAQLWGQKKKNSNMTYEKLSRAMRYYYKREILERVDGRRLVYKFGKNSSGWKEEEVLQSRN
# In short: as §1
# CRX = CRX (Homo sapiens, UniProt O43186 1-299); settings: protein: recombinant; tags: N-terminal GST; dsDNA, one strand shown
# In short: as §1
# ETV1 = ETV1 (Homo sapiens, UniProt P50549 1-477); settings: protein: recombinant; tags: N-terminal GST; dsDNA, one strand shown
# In short: as §1
# ELF1, sequence (P32519 whole entry): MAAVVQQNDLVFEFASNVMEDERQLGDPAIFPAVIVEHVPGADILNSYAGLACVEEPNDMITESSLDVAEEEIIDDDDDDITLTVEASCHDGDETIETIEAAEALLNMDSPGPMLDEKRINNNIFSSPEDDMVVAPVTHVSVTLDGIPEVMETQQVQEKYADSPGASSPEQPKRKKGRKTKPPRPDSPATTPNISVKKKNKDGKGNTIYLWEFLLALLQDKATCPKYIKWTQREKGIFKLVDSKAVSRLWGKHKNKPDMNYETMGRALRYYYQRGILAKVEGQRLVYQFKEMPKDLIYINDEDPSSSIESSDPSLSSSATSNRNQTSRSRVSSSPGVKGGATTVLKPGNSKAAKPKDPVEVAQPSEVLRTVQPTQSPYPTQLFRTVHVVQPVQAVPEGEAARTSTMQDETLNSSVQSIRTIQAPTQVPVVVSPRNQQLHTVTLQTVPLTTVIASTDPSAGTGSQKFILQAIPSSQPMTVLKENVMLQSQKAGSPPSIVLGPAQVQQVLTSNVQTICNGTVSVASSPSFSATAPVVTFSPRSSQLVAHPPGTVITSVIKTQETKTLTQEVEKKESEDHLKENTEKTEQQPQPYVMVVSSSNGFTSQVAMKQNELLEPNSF
# ETV5, sequence (P41161 whole entry): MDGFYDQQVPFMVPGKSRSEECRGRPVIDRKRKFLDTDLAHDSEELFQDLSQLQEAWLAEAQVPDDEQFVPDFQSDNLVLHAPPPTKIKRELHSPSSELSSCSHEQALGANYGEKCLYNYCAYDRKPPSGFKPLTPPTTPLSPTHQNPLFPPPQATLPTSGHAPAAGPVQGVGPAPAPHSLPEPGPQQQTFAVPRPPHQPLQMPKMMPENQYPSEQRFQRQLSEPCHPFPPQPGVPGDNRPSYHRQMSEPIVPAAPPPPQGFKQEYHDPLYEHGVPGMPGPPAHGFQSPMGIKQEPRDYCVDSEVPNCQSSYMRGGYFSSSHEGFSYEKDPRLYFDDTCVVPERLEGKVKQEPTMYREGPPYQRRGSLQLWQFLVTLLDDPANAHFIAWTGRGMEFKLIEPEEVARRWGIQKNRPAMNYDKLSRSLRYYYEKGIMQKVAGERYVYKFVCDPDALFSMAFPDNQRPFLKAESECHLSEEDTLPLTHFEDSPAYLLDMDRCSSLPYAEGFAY
# HSF1, sequence (Q00613 whole entry): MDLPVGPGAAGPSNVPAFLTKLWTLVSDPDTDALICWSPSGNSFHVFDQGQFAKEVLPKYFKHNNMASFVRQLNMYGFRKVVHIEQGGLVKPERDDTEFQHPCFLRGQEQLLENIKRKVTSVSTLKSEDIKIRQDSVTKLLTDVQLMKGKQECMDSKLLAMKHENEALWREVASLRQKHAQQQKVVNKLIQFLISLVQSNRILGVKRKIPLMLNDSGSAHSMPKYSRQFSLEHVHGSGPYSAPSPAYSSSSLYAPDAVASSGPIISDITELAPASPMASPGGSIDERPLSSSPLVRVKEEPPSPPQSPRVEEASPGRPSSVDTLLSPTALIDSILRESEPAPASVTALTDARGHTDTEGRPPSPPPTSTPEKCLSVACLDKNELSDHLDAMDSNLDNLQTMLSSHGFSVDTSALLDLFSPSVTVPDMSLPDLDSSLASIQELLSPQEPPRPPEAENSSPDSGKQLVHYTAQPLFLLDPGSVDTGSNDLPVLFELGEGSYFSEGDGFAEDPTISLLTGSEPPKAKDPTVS
# SPIB, sequence (Q01892 whole entry): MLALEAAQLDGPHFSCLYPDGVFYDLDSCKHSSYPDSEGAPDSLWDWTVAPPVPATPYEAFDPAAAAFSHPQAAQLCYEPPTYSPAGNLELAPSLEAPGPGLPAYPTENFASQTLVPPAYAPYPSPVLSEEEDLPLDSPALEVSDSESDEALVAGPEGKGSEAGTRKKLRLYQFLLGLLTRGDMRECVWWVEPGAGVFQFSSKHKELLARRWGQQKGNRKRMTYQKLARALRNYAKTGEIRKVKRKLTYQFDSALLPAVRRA
# CRX, sequence (O43186 whole entry): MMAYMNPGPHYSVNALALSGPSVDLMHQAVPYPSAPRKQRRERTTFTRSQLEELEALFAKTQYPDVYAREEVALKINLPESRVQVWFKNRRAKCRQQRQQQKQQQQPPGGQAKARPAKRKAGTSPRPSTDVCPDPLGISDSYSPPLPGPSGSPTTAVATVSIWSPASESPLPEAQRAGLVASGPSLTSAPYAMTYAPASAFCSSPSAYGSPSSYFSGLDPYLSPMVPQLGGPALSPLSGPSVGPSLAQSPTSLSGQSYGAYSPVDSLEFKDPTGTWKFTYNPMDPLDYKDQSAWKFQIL
# ELF4, sequence (Q99607 whole entry): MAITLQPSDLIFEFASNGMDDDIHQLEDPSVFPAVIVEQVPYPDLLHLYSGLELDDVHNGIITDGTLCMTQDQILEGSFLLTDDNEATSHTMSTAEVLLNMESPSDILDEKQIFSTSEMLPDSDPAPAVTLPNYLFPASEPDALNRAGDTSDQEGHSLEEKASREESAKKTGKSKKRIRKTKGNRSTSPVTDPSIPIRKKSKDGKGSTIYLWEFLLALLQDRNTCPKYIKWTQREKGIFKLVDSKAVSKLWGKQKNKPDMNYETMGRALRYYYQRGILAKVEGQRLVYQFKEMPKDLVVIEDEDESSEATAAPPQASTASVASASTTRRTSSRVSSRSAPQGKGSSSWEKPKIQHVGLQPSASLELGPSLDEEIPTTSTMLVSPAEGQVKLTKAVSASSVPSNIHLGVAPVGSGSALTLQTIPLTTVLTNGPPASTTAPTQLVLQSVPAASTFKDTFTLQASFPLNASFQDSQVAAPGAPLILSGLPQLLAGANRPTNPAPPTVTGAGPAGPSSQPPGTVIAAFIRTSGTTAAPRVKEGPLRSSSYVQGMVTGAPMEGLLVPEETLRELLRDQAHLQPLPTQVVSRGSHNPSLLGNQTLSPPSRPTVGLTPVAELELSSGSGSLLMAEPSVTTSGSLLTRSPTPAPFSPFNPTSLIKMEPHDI
# ETV1, sequence (P50549 whole entry): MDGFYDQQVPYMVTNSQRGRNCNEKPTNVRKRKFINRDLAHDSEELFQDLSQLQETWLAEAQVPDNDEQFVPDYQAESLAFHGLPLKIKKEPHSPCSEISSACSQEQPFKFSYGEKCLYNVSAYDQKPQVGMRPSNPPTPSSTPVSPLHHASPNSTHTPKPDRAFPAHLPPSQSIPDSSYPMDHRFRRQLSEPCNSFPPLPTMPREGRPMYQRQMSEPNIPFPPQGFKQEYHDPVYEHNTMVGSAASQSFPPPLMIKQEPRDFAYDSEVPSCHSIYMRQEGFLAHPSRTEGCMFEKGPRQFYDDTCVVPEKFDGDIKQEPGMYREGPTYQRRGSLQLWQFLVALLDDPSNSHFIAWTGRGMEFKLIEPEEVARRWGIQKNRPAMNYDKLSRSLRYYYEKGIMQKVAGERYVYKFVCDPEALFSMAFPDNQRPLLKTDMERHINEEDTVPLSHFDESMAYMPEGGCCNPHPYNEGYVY
sequence,measurement,setting,value
TAGCAC,binding signal,FLI1,"1.16 fold enrichment (6-mer frequency, TF over GST control)"
same,binding signal,ELK1,"1.12 fold enrichment (6-mer frequency, TF over GST control)"
same,binding signal,GABPA,"1.24 fold enrichment (6-mer frequency, TF over GST control)"
same,binding signal,ERG,"1.15 fold enrichment (6-mer frequency, TF over GST control)"
same,binding signal,ELF1,"1.15 fold enrichment (6-mer frequency, TF over GST control)"
same,binding signal,EHF,"1.16 fold enrichment (6-mer frequency, TF over GST control)"
same,binding signal,SPI1,"1.06 fold enrichment (6-mer frequency, TF over GST control)"
same,binding signal,SPIB,"1.15 fold enrichment (6-mer frequency, TF over GST control)"
same,binding signal,ELK3,"1.19 fold enrichment (6-mer frequency, TF over GST control)"
same,binding signal,FEV,"1.22 fold enrichment (6-mer frequency, TF over GST control)"
same,binding signal,ETV5,"1.14 fold enrichment (6-mer frequency, TF over GST control)"
same,binding signal,HSF1,"1.24 fold enrichment (6-mer frequency, TF over GST control)"
same,binding signal,SPIC,"1.04 fold enrichment (6-mer frequency, TF over GST control)"
same,binding signal,ELF4,"1.18 fold enrichment (6-mer frequency, TF over GST control)"
same,binding signal,ELK4,"1.11 fold enrichment (6-mer frequency, TF over GST control)"
same,binding signal,ETV2,"1.25 fold enrichment (6-mer frequency, TF over GST control)"
same,binding signal,ELF3,"1.15 fold enrichment (6-mer frequency, TF over GST control)"
same,binding signal,CRX,"1.22 fold enrichment (6-mer frequency, TF over GST control)"
same,binding signal,ETV1,"1.19 fold enrichment (6-mer frequency, TF over GST control)"
